Compounds with a hit are over-represented: about 9% of the library has one in this group of screens.
HTT ATP protect: cytoprotection in Huntington HTT-Q103 PC12 cell model; hit rate 0.14% among 230,000; Potency, µM (highest dose often 56.4 µM), for the others: cytoprotection (ATP increase), hits mostly activators; PC12 HTT-Q103 induced, cytoprotection, ATP luminescence, 40 h; also: % of control where 0% means no effect; nearly all actives have a fitted effect of over 45% in size
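Quantitative HTS on tebufenozide-induced (100 nM) PC12 cells expressing HTTQ103 exon 1–GFP; compounds tested as a concentration series; survival measured via cellular ATP.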
ALDH1A1 block: ALDH1A1 (human) enzyme inhibition. Purified ALDH1A1, NADH fluorescence, propionaldehyde substrate. AID 1030. Potency, µM (doses to about 75.3 µM), for inactives: at the highest dose activity, negative = inhibition, actives largely listed as inhibitors. hit rate 7.3% among 220,000. P00352; active = well fitted inhibition curve with a large enough effect, not every such curve was filed as active; inconclusive = small, poorly fitted or top-dose-only effect, or another doubt; inactive = no such curve, though single readings can be large or run the other way;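 also: plate controls were no enzyme wells and a reference inhibitor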
Target sequence (P00352 whole entry, looked up): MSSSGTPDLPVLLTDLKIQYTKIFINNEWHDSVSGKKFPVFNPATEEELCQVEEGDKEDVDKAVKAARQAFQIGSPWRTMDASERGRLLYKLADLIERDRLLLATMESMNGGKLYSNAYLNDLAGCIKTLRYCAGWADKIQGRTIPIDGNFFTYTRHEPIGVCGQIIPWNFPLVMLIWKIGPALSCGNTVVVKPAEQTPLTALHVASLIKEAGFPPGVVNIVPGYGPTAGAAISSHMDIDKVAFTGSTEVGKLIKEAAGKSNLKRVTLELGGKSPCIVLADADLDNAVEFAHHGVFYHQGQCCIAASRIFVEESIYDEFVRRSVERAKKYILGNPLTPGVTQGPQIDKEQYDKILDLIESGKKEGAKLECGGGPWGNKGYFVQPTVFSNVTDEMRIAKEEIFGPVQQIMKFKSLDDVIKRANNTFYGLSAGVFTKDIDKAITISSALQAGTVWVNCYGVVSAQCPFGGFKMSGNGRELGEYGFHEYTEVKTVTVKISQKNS
HttQ103 aggreg: reduces HttQ103-GFP aggregates in PC12 cells. hit rate 1.1% among 220,000. PC12 HttQ103-GFP aggregates, Acumen cytometry, 40 h. Potency, µM (series often up to 46.1 µM), inactives show at the highest dose activity change, negative = inhibition, usual class: inhibitors. AID 1688; also: % is scaled to controls: 0 for no effect and ±100 for the full control effect; nearly all actives have a fitted effect of over 60% in size
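Read-out: GFP aggregate count by laser scanning cytometer (488 nm excitation, 500-530 nm emission, 1–25 µm objects >6 SD above background). Cells: PC12, inducible HTTex1-Q103-GFP, 100 nM tebufenozide; compounds titrated.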
KinaseGlo FLuc: counter-screen: inhibitors of Kinase-Glo firefly luciferase. Kinase-Glo luciferase, ATP luminescence, 8 min. hit rate 0.28% among 200,000. Potency, µM (series often up to 38.3 µM), for the others: at the top dose activity change, negative = inhibition, hits mostly inhibitors; also: % is scaled to controls: 0 for no effect and ±100 for the full control effect; nearly all actives have a fitted effect of over 60% in size
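Light output from Kinase-Glo luciferase with luciferin and 10 uM ATP in 50 mM imidazole pH 7.2, KCl, MgCl2, Tween 20, BSA; compound pin-delivered, 8-min ambient incubation, then luminescence read.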
HPGD inh: inhibitors of human 15-hydroxyprostaglandin dehydrogenase (HPGD). hit rate 4.3% among 150,000. Potency, µM, inactives show at the top dose activity change, negative = inhibition, actives largely listed as inhibitors. purified HPGD, NADH fluorescence kinetic, PGE2 substrate. P15428; active = well fitted inhibition curve with a large enough effect, not every such curve was filed as active; inconclusive = small, poorly fitted or top-dose-only effect, or another doubt; inactive = no such curve, though single readings can be large or run the other way; also: % is scaled to controls: 0 for no effect and ±100 for the full control effect
Target sequence (P15428 whole entry, looked up): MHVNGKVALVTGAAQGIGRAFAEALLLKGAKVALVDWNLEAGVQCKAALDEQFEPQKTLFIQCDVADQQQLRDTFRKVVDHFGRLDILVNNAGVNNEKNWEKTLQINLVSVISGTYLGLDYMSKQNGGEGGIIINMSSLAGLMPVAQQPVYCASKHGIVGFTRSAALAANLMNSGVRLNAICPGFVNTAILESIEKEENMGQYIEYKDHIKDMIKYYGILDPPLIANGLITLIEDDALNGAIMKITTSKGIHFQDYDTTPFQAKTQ
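20 nM HPGD preincubated 15 min at room temperature with compound in 50 mM Tris-HCl pH 8, 0.01% Tween 20. Started with 1 mM NAD+ and 30 uM prostaglandin E2; NADH fluorescence (360/450 nm) read 5 times over 30-s intervals, last minus first.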
Lamin A splicing: modulators of lamin A splicing; HeLa LMNA splicing GFP/RFP minigene ratio, 48 h; Potency, µM (highest dose often 46.1 µM), for inactives: at the highest dose ratio change, negative = inhibition, most hits filed as inhibitors; hit rate 0.01% among 200,000; AID 1487; active = well fitted inhibition curve with a large enough effect in the signal ratio, with a control signal flat, not every such curve was filed as active; inconclusive = small, poorly fitted or top-dose-only effect, or effect the other way, or a change in a side signal; the % refers to the signal ratio; also: % is scaled to controls: 0 for no effect and ±100 for the full control effect
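S3 HeLa stable clones carrying a lamin A-EGFP splicing minigene plus DsRed2 were seeded at 600 cells/well in Opti-MEM with 2% FBS, pin-dosed and incubated 48 h at 37°C. Acumen cytometry (488 nm) gave the GFP/RFP total-intensity ratio.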
* hit, by the source's call; ? = inconclusive; . = no result given; [ ] = dose if it differs, or a comment. Unless noted, calls follow the shape of the dose curve; as a rule, active = well fitted curve in the direction sought with a large enough effect; inconclusive = small, poorly fitted or top-dose-only effect, or another doubt; inactive = no such curve, though single readings can be large; an effect the other way counts as inactive or inconclusive. Potency is read from the fitted curve at half-maximal effect.

SMILES	HTT ATP protect	ALDH1A1 block	HttQ103 aggreg	KinaseGlo FLuc	HPGD inh	Lamin A splicing
O=C(O)CCC(=O)N1CCc2cc(S(=O)(=O)NCc3cccs3)ccc21	-17%	4%	-15%	-4%	25µM*	-2%
CC1=NOC(=O)/C1=C/c1ccc(N(C)C)cc1	3%	0%	-5%	.	.	-3%
COc1ccccc1Nc1ncccc1C(=O)O	-3%	9%	-10%	-2%	-6%	7%
CC(C)C(NC(=O)CN(c1cccc(F)c1)S(C)(=O)=O)C(C)C	4%[1.9 µM]	35µM*	8%	-2%	-2%	-2%
Cc1ccc(C)c(OCCn2c(=O)c3c(ncn3C3CCCC3)n(Cc3ccccc3)c2=O)c1	-3%[10 µM]	-3%	-23%	-2%	-10%	?
CC(NC(=O)c1cccc(S(=O)(=O)N2CCN(C)CC2)c1)C1CC2CCC1C2 (centres undefined)	-32%	2%	10%	-2%	.	4%[46 µM]
CCOC(=O)CNC(=S)N(Cc1ccccc1F)C1CCCCC1	-3%	?	0%	1%	.	.
O=C(CSc1nnc(C2CC2)n1Cc1ccccc1)N1CCN(S(=O)(=O)c2ccccc2)CC1	11%[10 µM]	-4%	-6%	-2%	-13%	?
N#CC(=NCCO)C1=C(O)c2ccccc2C1=O	3%[10 µM]	7%[13.5 µM]	.	4%[7.66 µM]	-3%	.
CC(=O)c1cc(C#N)c(SCC(=O)OC(C)(C)C)nc1C	-15%[0.074 µM]	6.3µM*	12%	0%	-27%	11%
Cc1ccc(Cn2nnc3c(=O)n(CC(=O)NCc4ccco4)cnc32)cc1	6%[10 µM]	-2%	17%	-7%	?	-27%
O=C(c1ccccc1)c1c[nH]c(C(=O)C(Cl)(Cl)Cl)c1	-23%	3.5µM*	21%	0%	.	6%[46 µM]
CCCCCN1C=CC=C/C1=C\C=C(C#N)C#N	8%[10 µM]	0.45µM*	-5%[9.22 µM]	.	.	.
Cc1ccc(NC(=S)Nc2cccc(S(=O)(=O)Nc3c(C)n(C)n(-c4ccccc4)c3=O)c2)cc1	.	?	5%	2%	.	.
O=C(NCc1ccco1)c1cc2ccc(O)cc2oc1=O	-31%	?	.	5µM*	?	17%
COc1ccccc1N1CCN(/N=C/C=C\c2ccccc2[N+](=O)[O-])CC1	-27%	?	-24%	0%	.	?
Cc1ccc(C)c(OCCSc2nnc(-c3cccnc3)n2N)c1	-13%[10 µM]	4%	-7%	12%	-4%	-7%
Cc1nc2sccn2c1-c1csc(NCc2ccccc2)n1	-79%	11µM*	7.1µM*	-3%	-21%	21%
CC(NC(=O)c1ccc(Br)s1)C1CCCO1 (centres undefined)	22%	?	-4%	-5%	32µM*	1%
C[C@@H]1/C=C\CC(=O)OC[C@H](C)C(=O)N[C@@H](C)C(=O)OC1	8%[10 µM]	8%[13.5 µM]	.	.	.	.
O=C(COC(=O)c1c2c(nc3ccccc13)/C(=C/c1cccc([N+](=O)[O-])c1)CCC2)NC1CCS(=O)(=O)C1 (centres undefined)	0%[1.9 µM]	-13%	?	1%	-7%	-22%
O=C(O)C1CCCN1S(=O)(=O)c1ccc(Br)s1 (centres undefined) (tested in a mixture with another compound)	-32%[10 µM]	-9%	7%	11%	-5%	-14%
CCOC(=O)CSc1nnc(CSc2nc3sc4c(c3c(=O)[nH]2)CCC4)n1C	-8%	-6%	3%[9.22 µM]	1%	8.9µM*	2%
COc1ccc(NC(=O)C2CCN(c3nnnn3-c3ccccc3)CC2)cc1	-2%	13µM*	13%	-4%	-8%	-9%
COc1ccccc1C1C=C(c2ccc(C)cc2)Nc2nnnn21 (centres undefined)	-4%[0.074 µM]	14µM*	-7%	0%	-15%	?
SMILES	HTT ATP protect	ALDH1A1 block	HttQ103 aggreg	KinaseGlo FLuc	HPGD inh	Lamin A splicing
CS/C(=N\S(=O)(=O)c1cccs1)NC(=O)CSc1nc2ccccc2s1	0%	28µM*	-5%	-3%	25µM*	-7%
CCOC(=O)c1c(NC(=S)Nc2ccccc2)sc2c1CCN(CCc1ccccc1)C2	-44%	?	-11%	-11%	-19%	30%
CCC(C)NC(=O)c1nc2c(nnn2Cc2ccccc2Cl)c(=O)[nH]1 (centres undefined)	-17%[10 µM]	-3%	-33%[9.22 µM]	-3%	.	?
N#CC1=C(N)Oc2n[nH]c(-c3ccccc3)c2C1c1ccsc1 (centres undefined)	29%[10 µM]	-4%	1%	3%	-25%	-3%
CN(C)C(=O)C#Cc1ccccc1	8%[10 µM]	.	0%[9.22 µM]	.	.	.
O=C(N1CCN(Cc2ccccc2)CC1)C12CC3CC(CC(C3)C1)C2	-5%[10 µM]	6.3µM*	?	0%	-3%	-24%
O=C1CC(c2ccco2)Cc2nc(N3CCc4ccccc4C3)ncc21 (centres undefined)	14%	13µM*	31%	11%	?	?
O=C(CCSc1ccc(Cl)cc1)NC1CCCCC1	8%	11%	27%	2%	4.5µM*	25%
Cc1ccc(NC(=O)CNC(c2ccccc2)c2ccccc2)c(F)c1	10%[10 µM]	-6%	6%	1%	-18%	-3%
CN1CC2(C)OC(=O)C(Cl)=C2CC1c1ccccc1 (centres undefined)	.	13µM*	-17%	-4%	-2%	-9%
CCOC(=O)c1sc2ccccc2c1S(=O)(=O)Nc1ccc(C(C)=O)cc1	.	.	.	.	.	8%[46 µM]
COc1ccc(N2CSC3=C(C#N)C(c4cccs4)CC(=O)N3C2)cc1 (centres undefined)	-14%	2µM*	31%	-9%	7.1µM*	5%
CC1CCCCN1C(=O)CSc1nc2ccsc2c(=O)n1Cc1ccccn1 (centres undefined)	-26%	16µM*	1%	0%	-13%	0%
CCc1ccc(NS(=O)(=O)c2ccc3[nH]cc(C(=O)N(C)Cc4ccco4)c(=O)c3c2)cc1	-7%	-6%	0.1µM*	-3%	-15%	-4%
O=[N+]([O-])c1cccc(-c2n[nH]c(=S)n2-c2ccccc2)c1	14%[10 µM]	.	-12%[9.22 µM]	.	.	.
CCn1c(CNc2ccc(F)cc2)nnc1SCC(=O)OC1CCCCC1	-5%	?	-7%	-2%	16µM*	-2%
Cc1ccc(CC(=O)N2CCN(C(=O)c3ccco3)CC2)cc1	.	?	27%	-1%	.	3%[46 µM]
O=c1[nH]c2ccc(Cl)cc2c(-c2ccccc2)c1SC(=S)N1CCCCC1	-9%	25µM*	?	-1%	?	6%
Cc1cc(C(=O)Nc2ccccc2C(=O)O)ccc1NC(=O)COc1cccc([N+](=O)[O-])c1	11%[10 µM]	?	29%[9.22 µM]	1%	.	?
O=C(c1ccc(CNS(=O)(=O)c2ccc(Br)cc2)cc1)N1CCCC1	-30%	?	-22%	.	.	.
O=C(/C=C\c1ccc(O)c(O)c1)O[C@@H](Cc1ccc(O)c(O)c1)C(=O)O	-1%	-1%	.	4%	28µM*	.
COc1ccc(C(O)(CCc2ccccc2)CCN2CCCCC2)cc1 (centres undefined)	-12%	2.2µM*	4%	1%	.	.

Source: PubChem
